rTrxR1 inhibitor: inhibitors of rat thioredoxin reductase 1 | O89049 | recombinant rTrxR1, NADPH fluorescence consumption, selenite substrate | Potency, µM (highest dose often 114 µM), for inactives: at the highest dose activity change, negative = inhibition, usual class: inhibitors | 390,000 compounds, 1% hits; further: potency means the concentration at half of the fitted maximal effect; on the % scale 0 is the no-effect control and ±100 the full control effect; nearly all actives have a fitted effect of over 65% in size
Target sequence (O89049 whole entry, looked up): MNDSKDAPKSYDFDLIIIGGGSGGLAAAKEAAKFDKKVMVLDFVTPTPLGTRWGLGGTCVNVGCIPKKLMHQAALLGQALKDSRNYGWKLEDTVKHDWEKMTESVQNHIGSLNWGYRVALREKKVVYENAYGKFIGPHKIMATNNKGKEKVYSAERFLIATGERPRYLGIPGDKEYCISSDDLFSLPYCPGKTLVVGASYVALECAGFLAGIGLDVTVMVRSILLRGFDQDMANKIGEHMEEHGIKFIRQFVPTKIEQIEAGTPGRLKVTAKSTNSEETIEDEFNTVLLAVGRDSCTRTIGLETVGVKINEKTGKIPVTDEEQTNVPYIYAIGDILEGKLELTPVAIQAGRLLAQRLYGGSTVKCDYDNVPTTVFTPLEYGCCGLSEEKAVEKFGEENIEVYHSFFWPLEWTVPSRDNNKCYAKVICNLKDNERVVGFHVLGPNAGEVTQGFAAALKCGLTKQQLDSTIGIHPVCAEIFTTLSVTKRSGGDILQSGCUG
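Rat TrxR1 (90 nM in the dispensed reagent) was pre-reduced with 400 uM NADPH for 5 min at room temperature, then incubated with compound for 15 min. After 400 uM selenite was added, NADPH fluorescence (Ex 340/Em 450 nm) was followed for 8 min.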
N370S GC: inhibits or activates N370S mutant glucocerebrosidase | P04062 | N370S GC spleen homogenate, 4MU-glucoside fluorescence | Potency, µM (series often up to 59.4 µM), for the others: at the highest dose activity change, negative = inhibition, actives largely listed as inhibitors | 330,000 compounds, 0.092% hits | AID 2101;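 further: potency means the concentration at half of the fitted maximal effect; 0% = full enzyme activity and -100% = no enzyme basal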
Pin1 inh: human Pin1 inhibition | Potency, µM (series often up to 115 µM), without a hit: at the top dose activity, negative = inhibition, usual class: inhibitors | AID 504891 | Pin1 FP peptide displacement, HiFluor488, 10 min | Q13526 | 390,000 compounds, 0.009% hits; active means well fitted inhibition curve with a large enough effect in the polarisation, with a control signal flat, not every such curve was filed as active; inconclusive means small, poorly fitted or top-dose-only effect, or effect the other way, or a change in a side signal; inactive means no such curve, though single readings can be large or run the other way; the % refers to the polarisation; further: potency means the concentration at half of the fitted maximal effect; on the % scale 0 is the no-effect control and ±100 the full control effect
Target sequence (Q13526 whole entry, looked up): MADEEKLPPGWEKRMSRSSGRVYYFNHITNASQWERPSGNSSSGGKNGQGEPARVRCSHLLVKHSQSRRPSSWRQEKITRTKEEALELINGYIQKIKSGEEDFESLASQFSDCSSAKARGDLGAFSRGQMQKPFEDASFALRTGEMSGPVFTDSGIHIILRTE
TrxR1 substrate: rat thioredoxin reductase 1 substrate activity; O89049; purified TrxR1 substrate turnover, NADPH consumption readout; Potency, µM (doses to about 114 µM), without a hit: at the top dose activity change, negative = substrate turnover; 390,000 compounds, 0.01% hits; AID 588456; further: potency means the concentration at half of the fitted maximal effect; on the % scale 0 is the no-effect control and ±100 the full control effect; nearly all actives have a fitted effect of over 50% in size
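Rat TrxR1, dispensed at 90 nM, was prereduced with 400 uM NADPH (final) for 5 min at ~22 deg C, then incubated with compound 15 min before 400 uM selenite. A first-read NADPH fluorescence drop versus no-compound background flagged substrates.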
pAkt inh: Akt phosphorylation inhibition; 360,000 compounds, 0.32% hits; AID 651550; Neuro2A IGF-stimulated pAkt S473 HTRF, 20 min; active compounds read low; activity change, % for hits at 50 µM; in the data active means activity change below about -80%; inconclusive means mostly about -51% to -80%; further: on the % scale 0 is the no-effect control and ±100 the full control effect
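Neuro2A cells (4,500/well, DMEM with 0.5% FBS) were treated with compound at a single 50 µM final concentration, stimulated with 6 nM IGF for 20 min at 37 °C, and lysed. Phospho-Akt Ser473 was read by HTRF as 665/615 ratio ×10^4.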
A-T KAP1 phos: candidate therapy for ataxia-telangiectasia; F2112 A-T fibroblasts, KAP-1 phosphorylation AlphaLISA; neocarzinostatin DNA damage 30 min before lysis; Potency, µM (doses to about 57.5 µM), inactives show top-dose activation, most hits filed as activators; 320,000 compounds, 0.19% hits; AID 485349; further: potency means the concentration at half of the fitted maximal effect; % of control where 0% means no effect; nearly all actives have a fitted effect of over 45% in size
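hTERT-immortalized A-T patient fibroblasts (F2112), 500 cells/well in OPTI-MEM, 1% FBS, got compounds for 60 min, then NCS for 30 min at 37C. Lysates were then assayed for phospho-KAP-1 by AlphaLISA (anti-pKAP1 donor, anti-KAP1 acceptor beads), 6 hr at 25C.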
Active calls of the source: *; i = inactive; ? = inconclusive; . = no result shown; [ ] = remark or other dose. An excerpt weighted towards active compounds, which were near 1.4% of everything screened. Unless noted, the call rests on the fitted dose curve; in most records, active means well fitted curve in the direction sought with a large enough effect; inconclusive means small, poorly fitted or top-dose-only effect, or another doubt; inactive means no such curve, though single readings can be large; an effect the other way counts as inactive or inconclusive.

SMILES | rTrxR1 inhibitor | N370S GC | Pin1 inh | TrxR1 substrate | pAkt inh | A-T KAP1 phos
O=C(NCc1ccccc1)Nc1ncnc2c1C(c1ccccc1)c1c(ccc3ccccc13)O2 (stereo not given) | . | . | 21.7% | . | . | .
COc1ccc(C(C)=O)cc1COC(=O)c1c(C)noc1C | 35.5µM* | 6.7% | -4.6% | -5.4% | i | 3.5%
COc1ccc(S(=O)(=O)N2CCCN(CC(=O)Nc3ccc(OC)c(Cl)c3)CC2)cc1 | 50.1µM* | -2.8% | 0.7% | 5.1% | i | 12.3%
Brc1cccc[n+]1Cc1ccc(C[n+]2ccccc2Br)cc1 | 20.2%[0.0914 µM] | . | . | 3.3%[0.0914 µM] | . | .
CCCC(O)(CCN1CCCCC1)c1ccc(OCC)cc1 (stereo not given) | 50.1µM* | -5.1% | -2.1% | -3.3% | i | ?
CCNC(=O)NC(=O)C(C)Sc1nc2ccccc2c(=O)n1-c1cccnc1 (stereo not given) | 7.3% | 4.9% | ? | 6.7% | i | -5.4%
CCOC(=O)c1cccc(Nc2ccc3cc(S(=O)(=O)N4CCCCC4)ccc3n2)c1 | 13.6%[57.1 µM] | . | ? | 28.0%[57.1 µM] | . | .
O=C(NCCCN1CCN(c2ccccc2F)CC1)c1ccc2nc(CCc3ccccc3)oc2c1 | 8.8%[57.1 µM] | . | 7.3% | -0.9%[57.1 µM] | . | .
CCn1c(SCC(=O)N/N=C/C=C/c2ccco2)nnc1-c1ccc(OC)cc1 | 10.9% | 5.4% | -10.3% | 1.4% | i | .
CNC(=O)c1ccccc1NC(=O)c1ccc(C)c(S(=O)(=O)N2CCCCC2)c1 | 25.8%[57.1 µM] | 11.5% | 4.9% | 10.8%[57.1 µM] | -111.9%* | 5.2%
COc1ccccc1N1CCN(S(=O)(=O)/C=C/c2ccccc2)CC1 | 3.7%[57.1 µM] | 7.3% | -2.6% | 8.7%[57.1 µM] | -125.5%* | 6.2%
CCc1ccc(NC(=O)c2cc3nc(-c4ccc(C)cc4)cc(C(F)(F)F)n3n2)cc1 | 20.9% | . | -0.3% | 17.5%[11.4 µM] | . | .
NC(=O)C1CCN(c2nnc(-c3ccc4c(c3)OCCCO4)s2)CC1 | . | . | 3.4% | . | . | .
O=C(O)/C=C/C(=O)Nc1ccccc1-c1ccccc1NC(=O)/C=C/C(=O)O | ? | -8.5% | -11.4% | 8.2%[57.1 µM] | i | -5.9%
O=Cc1ccc(N2CCCCCC2)cc1 | -1.4%[57.1 µM] | -11.2% | -0.4% | 4.3%[57.1 µM] | -127.8%* | 3.9%
CC(C)(C)C(=O)CSc1n[nH]c(-c2ccccc2)n1 | 7.1% | . | . | -1.9% | . | .
CCCCCCCCCCCCCCCC[n+]1ccc(C)cc1 | -28.8% | . | . | -9.9% | . | .
Cc1cccc(CS(=O)(=O)c2ncc(Cl)c(C(=O)NCc3ccccc3)n2)c1 | 6.31µM* | -6.9% | 7.1% | -2.4% | i | -16.3%
COC(=O)c1cnn(-c2ccc(C(=O)Nc3cccc(C(C)=O)c3)cc2)c1N | 9.4%[57.1 µM] | -1.2% | -0.7% | -2.1%[57.1 µM] | . | 28.2µM*
COc1ccc(N2C(=O)[C@@H]3[C@H](C2=O)[C@H](C(=O)c2ccc(OC(C)=O)cc2)N2N=CC=C[C@@H]32)cc1 | . | -15.8% | . | . | . | -14.4%
COc1ccc(-c2ccc(CCC(=O)O)o2)cc1 | 17.8µM* | -6.0% | -0.2% | 11.5%[57.1 µM] | i | 0.0%
CCOc1ccc(N(CC(=O)Nc2ccccc2CC)S(=O)(=O)c2c(C)[nH]c(=O)[nH]c2=O)cc1 | 15.7% | . | -5.3% | 6.7% | . | .
CC(=Nc1ccccc1N)c1c(C)cc(=O)n(O)c1O | . | -1.7% | . | . | . | .
CN(C)c1ccc(N/C=C/C(=O)C(C)(C)C)cc1 | -10.7%[57.1 µM] | -4.9% | -4.6% | -6.5% | -113.7%* | -11.2%
CCC(=O)NC(c1ccco1)c1cc([N+](=O)[O-])c2cccnc2c1O (stereo not given) | . | . | -22.0% | . | . | .
SMILES | rTrxR1 inhibitor | N370S GC | Pin1 inh | TrxR1 substrate | pAkt inh | A-T KAP1 phos
CCn1c(SCc2ccc(C(=O)Nc3nccs3)cc2)nnc1-c1ccc(N)cc1 | 8.4%[57.1 µM] | 0.9% | -0.5% | -25.5%[57.1 µM] | i | -8.0%
O=C(COc1ccc(/C=C\[N+](=O)[O-])cc1)N1CCOCC1 | 14.1µM* | -7.9% | ? | 6.8% | i | ?
CC(=O)c1cccc(OCc2cc(C(=O)N(C)C(C)c3ccccn3)no2)c1 (stereo not given) | 50.1µM* | -0.3% | 3.1% | 4.2% | i | 1.2%
CCOc1ccccc1CNC(=O)c1cc(-c2ccc(OC)cc2)nc2ccc(C(C)C)cc12 | 29.3%[57.1 µM] | . | -1.0% | 20.8%[57.1 µM] | . | .
COc1ccc(/C=C2\CC/C(=C\c3ccc(OC)c(OC)c3)C2=O)cc1OC | -20.2% | 3.1% | -4.5% | ? | i | -9.5%
CCOC(=O)/C=C(/C)N1N=C(c2ccc(OC)cc2)CC1c1cccc([N+](=O)[O-])c1 (stereo not given) | 50.1µM* | 24.8% | -0.3% | -11.2% | i | -10.9%
CCCCOc1ccccc1C(=O)N(Cc1sccc1C)C1CCS(=O)(=O)C1 (stereo not given) | 13.8% | . | -10.8% | 4.4% | . | .
NC(=O)c1c(NC(=O)COC(=O)CSc2nnc(-c3ccc(Cl)cc3)o2)sc2c1CCC2 | -32.8%[57.1 µM] | 7.6% | 50.3% | 12.2%[57.1 µM] | -104.3%* | -2.0%
CS(=O)(=O)N1CCN(/[N+]([O-])=N/Oc2ccc([N+](=O)[O-])cc2[N+](=O)[O-])CC1 (tested in a mixture with another compound) | 11.2µM* | . | . | 5.0% | . | .
COC(=O)Nc1nc(-c2ccccc2)c(C(=O)c2ccc(Cl)cc2)s1 | 9.1% | -3.6% | -3.2% | -4.3% | -85.6%* | -7.8%
CS(=O)(=O)N1CCN(/[N+]([O-])=N/Oc2ccc([N+](=O)[O-])cc2[N+](=O)[O-])CC1 | 8.91µM* | . | . | -2.7% | . | .
Cc1cc(C(=O)CN2C(=O)NC(c3ccccc3)(c3ccccc3)C2=O)c(C)n1Cc1ccccc1 | 0.5% | 16.0% | 34.3% | -6.7% | -135.9%* | 1.1%
CC(/C=C1\SC(=S)N(CCCC(=O)Nc2ccc(C(=O)O)c(O)c2)C1=O)=C\c1ccccc1 | ? | 9.2% | 53.6µM* | -15.9% | i | -0.6%
CCOc1ccc2c(c1)n([O-])c1c([n+]2=O)CCCC1 | 50.1µM* | 4.2% | . | 31.9% | i | -13.5%
COc1ccc2nc(Cl)c(C3CC(c4ccco4)=NN3C(=O)CCCC(=O)O)cc2c1 (stereo not given) | 39.8µM* | -4.9% | . | 3.8% | i | -6.2%
CC[C@@]1(c2ccccc2C)C(=O)N(C(=O)OC)N1C(=O)OC | 5.62µM* | -6.2% | -7.5% | 5.6% | i | 1.2%
CCc1ccc(CN(Cc2ccco2)c2cnc(S(C)(=O)=O)nc2C(=O)Nc2ccccc2Cl)cc1 | -13.3% | . | 22.1% | 6.2% | . | .
COC(=O)CNc1c(-c2ccccc2)nc2ccc(Br)cn12 | -19.4% | 11.2µM* | 10.1% | -8.2% | ? | .
Cc1ccc(C(=O)N2CCN(c3ccccc3)CC2)cc1S(=O)(=O)N1CCCC1 | 5.6% | -1.3% | 12.3% | -10.5% | -107.0%* | 3.0%
Cc1ccc(NC(=O)CSc2nc3n[nH]c(C)c3c(=N)n2-c2cccc(C)c2)cc1 | 15.7%[57.1 µM] | . | 4.1% | 2.2%[57.1 µM] | . | .
Cc1ccc(OCCn2c(C3CC(=O)N(Cc4ccc(F)cc4)C3)nc3ccccc32)c(C)c1 (stereo not given) | -0.2% | . | -10.7% | -12.1% | . | .

High-throughput results: PubChem, National Center for Advancing Translational Sciences (NCATS)
